Each structure is given as a SMILES string. Several values for one entry are separate records, joined by “and”; a condition that tells them apart may be missing. Equal entries are not always repeated. Results filed as inconclusive are left out. Where a call stands in place of a potency, no number is given. Where a structure was tested more than once in an assay, its records may differ in their call. Activity calls are given as the source filed them. The call rests on the fitted dose curve; in most records, active means well fitted inhibition curve with a large enough effect in the repeat runs; inconclusive means weak or mixed curves; inactive means no such curve, though single readings can be large or run the other way. Residues, ends and D or L forms follow the SMILES beside them.

We go through 39 compounds from PubChem BioAssay (Tox21).
Potency means the concentration at half of the fitted maximal effect.

Chain of Cytochrome P450 2C19 (Homo sapiens) (P33261 whole entry, looked up): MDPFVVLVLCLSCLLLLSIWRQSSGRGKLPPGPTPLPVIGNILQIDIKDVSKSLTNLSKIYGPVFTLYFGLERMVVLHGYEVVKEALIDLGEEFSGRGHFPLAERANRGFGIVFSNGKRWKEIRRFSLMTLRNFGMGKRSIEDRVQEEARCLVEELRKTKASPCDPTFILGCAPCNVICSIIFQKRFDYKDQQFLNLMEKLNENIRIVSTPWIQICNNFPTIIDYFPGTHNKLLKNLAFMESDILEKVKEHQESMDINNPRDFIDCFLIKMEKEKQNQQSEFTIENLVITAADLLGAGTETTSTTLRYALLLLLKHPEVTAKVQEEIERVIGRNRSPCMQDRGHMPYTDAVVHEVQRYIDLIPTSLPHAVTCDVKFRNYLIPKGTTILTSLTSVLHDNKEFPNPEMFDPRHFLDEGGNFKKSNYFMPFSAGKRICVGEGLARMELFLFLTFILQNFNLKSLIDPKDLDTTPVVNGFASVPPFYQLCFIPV

The target of this experiment is Cytochrome P450 2C19 (Homo sapiens) (UniProt P33261). Put plainly: Cytochrome P450 Family 2 Subfamily C Member 19 (CYP2C19) small molecule antagonists: luciferase reporter qHTS assay (AID 1671197). Further: nearly all actives have a fitted effect of over 65% in size. Particulars: P450-Glo CYP2C19 enzyme, luciferin luminescence, 1 h; series mostly up to 115 µM. The source says:
National Center for Advancing Translational Sciences [NCATS]
U.S. Environmental Protection Agency [EPA]
National Institutes of Environmental Health Sciences [NIEHS]
National Toxicology Program [NTP]
U.S. Food and Drug Administration [FDA]
Cytochrome P450 (CYP) enzymes are membrane-bound hemeproteins that play a key role in metabolism of drugs and xenobiotics. Evaluation of the effect of chemicals on CYP isozymes is useful to minimize the adverse drug reactions and toxicities in drug development process. Tox21 chemicals were tested for their effect on CYP enzyme activities by using P450-Glo (TM) screening systems (Promega Corporation, Madison, WI). These systems provide a luminescent method containing proluciferin substrates and are converted to luciferin products by CYP isozymes. The luciferin products formed are detected with a luciferin detection reagent, and the amount of light produced is proportional to CYP activity. P450-Glo (TM) CYP2C19 screening system (Catalog. No. V9880) was used to detect the compounds that interfere in CYP2C19 activity. The positive control compound used for CYP2C19 assay is ketoconazole (Sigma-Aldrich, St. Louis, MO).
Tox21 Assay Protocol Summary:
Two ul of enzyme-substrate mix was dispensed into medium binding white/solid 1536-well plates (Greiner Bio-One North America Inc., Monroe, NC) using a BioRaptr Flying Reagent Dispenser (FRD, Beckman Coulter, Brea, CA). Compounds dissolved in DMSO and positive control (ketoconazole) were transferred to the assay plates at 23 nl using a Pintool station (Wako, San Diego, CA). The assay plates were incubated at room temperature for 10 min. Then 2 ul of NADPH regeneration solution was added to each well of the assay plates using an FRD and incubated at 37C for 1 h. The reaction was stopped by adding 4 ul of detection reagent using an FRD and after 20 min incubation at room temperature the luminescence signal was measured using a ViewLux plate reader (Perkin Elmer, Shelton, CT). Data were expressed as relative luminescence units.
In the case of `CC(O)CO` (stereo not given), the Potency entry was “inactive”.

As for `CC(C)[C@@H]1CC[C@@H](C)C[C@H]1O`, the Potency entry is “inactive”.

`O=C(O)CS`: the Potency entry is “inactive”.

With `O=C(O)C(=O)O`, the activity change, negative = inhibition is -11.9% [at 10.5 µM] (inactive) and the Potency is 81 µM (active).

`O=c1ccc2ccccc2o1`: the Potency entry was “inactive”.

`Nc1ccc(S(=O)(=O)Nc2nccs2)cc1`: the Potency entry was “inactive”.

In the case of `Nc1ccn([C@H]2CC[C@@H](CO)O2)c(=O)n1`, the Potency is 78.3 µM (active) and inactive.

Take `CCCCC(CC)COC(=O)/C=C/c1ccc(OC)cc1` (stereo not given): the Potency is 39.8 µM (active) and 25.2 µM (active) and 24.5 µM (active).

Regarding `CCCCOC(=O)CC(CC(=O)OCCCC)(OC(C)=O)C(=O)OCCCC`, the Potency was 2.19 µM (active) and 4.04 µM (active) and 3.56 µM (active).

On to `O=C(O)c1cc(N=Nc2ccc(S(=O)(=O)Nc3ccccn3)cc2)ccc1O`, for which the Potency is 56.6 µM (active) and inactive.

Regarding `CCOc1ccc(NC(=O)CC(C)O)cc1` (stereo not given), the Potency result is “inactive”.

For the compound `Cn1cc[nH]c1=S`, the Potency result is “inactive”.

In the case of `C[C@]12C=CC(=O)C=C1CC[C@@H]1[C@@H]2[C@@H](O)C[C@@]2(C)[C@H]1CC[C@]2(O)C(=O)CO`, the Potency is 78.6 µM (active) and inactive.

For the compound `CCCCC1C(=O)N(c2ccccc2)N(c2ccccc2)C1=O`, the Potency is 5.6 µM (active) and 25.2 µM (active).

As for `CC1(C)[C@@H]2CC[C@@]1(C)C(=O)C2`, the Potency entry was “inactive”.

Regarding `CCCC(CCC)C(=O)O`, the Potency entry is “inactive”.

As to `O=C1NC(=O)c2ccccc21`, the Potency entry was “inactive”.

As to `Cc1noc(NS(=O)(=O)c2ccc(N)cc2)c1C`, the Potency result is “inactive”.

As to `CC(=O)Nc1nnc(S(N)(=O)=O)s1`, the Potency result was “inactive”.

For `Cn1c(=O)c2[nH]cnc2n(C)c1=O`, the Potency result is “inactive”.

Consider `NC(=O)c1cnccn1`, for which the Potency entry is “inactive”.

Take `CCCC(O)C(CC)CO` (stereo not given): the Potency result is “inactive”.

For the compound `CCCCCCCCCCCCCCCC(=O)O`, the Potency is 80.5 µM (active) and inactive.

Consider `c1ccc2[nH]ccc2c1`, for which the Potency is 49.4 µM (active) and inactive.

As to `Cc1cc(=O)[nH]c(=S)[nH]1`, the Potency entry is “inactive”.

Turning to `Cc1cn([C@H]2C[C@H](N=[N+]=[N-])[C@@H](CO)O2)c(=O)[nH]c1=O`, the Potency is 41.1 µM (active) and 39.9 µM (active) and inactive.

On to `COC(=O)[C@H](Cc1ccccc1)NC(=O)[C@@H](N)CC(=O)O` (H-Asp-Phe-OMe), for which the Potency entry was “inactive”.

`O=C(C1CCCCC1)N1CC(=O)N2CCc3ccccc3C2C1` (stereo not given): the Potency was 7.95 µM (active) and 17.8 µM (active) and 9.77 µM (active).

`O=C(O)c1[nH]n(-c2ccc(S(=O)(=O)O)cc2)c(=O)c1N=Nc1ccc(S(=O)(=O)O)cc1`: the Potency result is “inactive and 79.9 µM (active) and 29.6 µM (active)”.

Take `O=C(O)CCC(=O)O`: the Potency entry is “inactive”.

For the compound `Nc1ccc(O)c(C(=O)O)c1`, the Potency was 79 µM (active) and 31.7 µM (active) and inactive.

With `CCCNC(=O)NS(=O)(=O)c1ccc(Cl)cc1`, the Potency result is “inactive”.

Regarding `CC(=O)NS(=O)(=O)c1ccc(N)cc1`, the Potency entry is “inactive”.

As for `Cc1ccccc1C(OCCN(C)C)c1ccccc1` (stereo not given), the Potency result is “inactive”.

For `Cc1cc(=O)n(-c2ccccc2)n1C`, the Potency entry is “inactive”.

`NNC(=O)c1ccncc1`: the Potency was 15.9 µM (active) and 2.97 µM (active) and 17.4 µM (active).

As to `O=C(O)c1cccc([N+](=O)[O-])c1`, the Potency result was “inactive”.

Take `NC(=O)c1ccccc1O`: the Potency result is “inactive”.

For the compound `CC(O)C(=O)O` (stereo not given), the Potency result was “inactive and 81.1 µM (active)”.
